TROY NFkB inh = blocks TROY-dependent signaling in reporter cells; AID 1347056; Q293 LMP1-TROYcd NF-kB luciferase reporter, 4 h; inhibition, % at 10 µM; actives 0.98% (n = 360,000);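 active means compounds whose plate-normalised and pattern-corrected inhibition of the luciferase reporter signal at the single screening dose is 50% or more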
EBV LMP1 NFkB = Epstein-Barr LMP1 NF-kappaB reporter inhibition; LMP1-induced NF-kappaB luciferase reporter cells, luminescence; AID 504558; inhibition, % at 12.5 µM; actives 0.69% (n = 350,000); in the data active means inhibition above about 41%
HSF1 inh = HSF1 inhibition; NIH3T3-HGL HSE-luciferase, MG132-induced, luminescence 8 h; hits give low values; activity change, negative = inhibition, % at 7.5 µM (by protocol); actives 0.77% (n = 300,000); AID 2098;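 active means more than half of replicate wells show activity change below -50%, luminescence cut by over half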;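 further: luciferase reports HSF-1 transcriptional activity via heat shock element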
LGR2 inh = Drosophila LGR2 receptor signaling inhibition; HEK293 LGR2, CRE-luciferase, bursicon-stimulated, 4 h; inhibition, % at 9.99 µM; actives 0.35% (n = 380,000);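 active means drop in luminescence signal, shown as inhibition above about 50% in the replicate tests, limit read from the data, passing the limit was not always enough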;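 further: agonist challenge used bursicon conditioned medium at about half maximal strength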
HSF1 activator = increases HSF-1 driven luciferase reporter signal; actives 1.7% (n = 300,000); AID 504408; NIH3T3-HGL HSF-1 luciferase reporter, MG132, 8 h; 100% = twice DMSO control signal; activation, % at 9 µM;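 active means mean replicate activation of at least 50% with a set share of replicates each reaching 50%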
TWEAK Fn14 block = blocks TWEAK-Fn14 interaction in a reporter cell assay | TWEAK-stimulated Fn14 reporter cells, luciferase luminescence, 8 h | inhibition, % at 10 µM | actives 2% (n = 360,000) | AID 1159606; in the data active means inhibition above about 50%
Numbers stand for hits; – = inactive; ? = inconclusive; · = no result given. Sampled rows, rich in hits. Any-hit rate of the full collection: about 3.6%.

SMILES	TROY NFkB inh	EBV LMP1 NFkB	HSF1 inh	LGR2 inh	HSF1 activator	TWEAK Fn14 block
CC12C(=O)N(c3nccs3)C(=O)C1(C)C1CCC2O1 (stereo unspecified)	–	·	·	–	·	–
Cc1ccc(C(=O)Oc2cc(N)n(S(=O)(=O)c3ccc(C)cc3)n2)cc1	–	–	–	–	–	68
CC(C)CC#Cc1cnc2c(c1)C(=O)N([C@H](C)CO)C[C@H](C)[C@@H](CN(C)Cc1cncnc1)O2	·	·	·	–	·	·
CC1CCN(c2ccc(C=O)o2)CC1	–	–	–	–	57.9	–
Cc1onc(-c2ccccc2)c1C(=O)N=C(N)c1ccc(C(F)(F)F)cc1	–	–	–	·	82	–
C[C@@H]1CN([C@@H](C)CO)S(=O)(=O)c2ccc(C3=CCCCC3)cc2O[C@H]1CN(C)C(=O)Cc1cccnc1	·	·	·	–	·	·
Cc1[nH]c2ccccc2c1C(=O)CN1CCN(C/C=C/c2ccccc2)CC1	–	–	–	·	–	–
Cc1ccc(C(=O)NCCn2cc(SCC(=O)Nc3cc(C)on3)c3ccccc32)cc1	73	–	–	–	–	84
COc1ccc(NC(=O)Nc2cccc3c2O[C@@H](CN(C)S(C)(=O)=O)[C@@H](C)CN([C@H](C)CO)C3=O)cc1	·	·	·	–	·	·
COC(=O)CSc1ncccc1-c1nc2ccccc2[nH]1	–	–	–	·	–	–
CC(C)c1ccc(NC(=O)c2ccc(-c3ccnn3C)c3ccoc23)cc1	–	·	·	·	·	79
C[C@@H]1CN([C@@H](C)CO)C(=O)c2cccc(NC(=O)Nc3ccc(F)cc3)c2O[C@@H]1CN(C)Cc1ccc(C(=O)Nc2ccccc2N)cc1	·	·	·	–	·	·
C[C@H]1CN([C@@H](C)CO)S(=O)(=O)c2ccc(C#CC(C)(C)O)cc2O[C@@H]1CN(C)Cc1ccc(-c2ccccc2)cc1	·	·	·	54	·	·
Cc1ccc(-n2c(O)c(/C=N/Nc3ccc(S(=O)(=O)N4CCOCC4)cc3[N+](=O)[O-])c3ccccc3c2=O)c(C)c1	–	–	–	–	–	82
CC(=O)c1c(Nc2ccc3c(c2)OCCO3)oc(C)cc1=O	–	–	–	–	–	70
C[C@H]1CN([C@@H](C)CO)S(=O)(=O)c2ccc(-c3ccccc3)cc2O[C@H]1CN(C)CC1CC1	·	·	·	–	·	·
COc1ccc(C(=O)Nc2ccc3c(c2)OCCO3)cc1	–	–	·	·	·	50
CN1C(=O)c2cc(NC(=O)C3CC3)ccc2OC[C@H]2O[C@H](CC(=O)NCc3ccccc3F)CC[C@@H]21	·	·	·	–	·	·
CC(=O)Nc1ccc(S(=O)(=O)N2CCCC2)cc1	–	71	–	–	–	–
Cc1ccc(C)c(C(=O)CN2C(=O)c3ccccc3C2=O)c1	–	–	–	–	–	–
CO[C@@H]1CN(C)C(=O)c2cc(NS(=O)(=O)Cc3ccccc3)ccc2OC[C@H](C)NC[C@@H]1C	·	·	·	–	·	·
Brc1ccc(-c2noc(-c3ccccn3)n2)o1	–	–	–	–	–	–
O=S(=O)(Nc1nc2ccccc2nc1Nc1ccc2c(c1)OCO2)c1ccc(F)cc1	58	–	–	–	–	61
CCCN1[C@@H]2Cn3c(ccc(-c4ccncc4)c3=O)[C@H]1[C@@H](C(=O)N1CCCCC1)[C@@H]2CO	·	·	·	–	·	·
CN(C)C(=O)C[C@@H]1CC[C@H]2[C@@H](COC[C@@H](O)CN2Cc2ccc(C(F)(F)F)cc2)O1	·	·	·	–	·	·
SMILES	TROY NFkB inh	EBV LMP1 NFkB	HSF1 inh	LGR2 inh	HSF1 activator	TWEAK Fn14 block
Nc1cccc(O)c1	–	–	·	–	·	–
COc1ccc2c3c([nH]c2c1)[C@H](CO)N(C(=O)C1CC1)CC31CN(C)C1	·	·	·	–	·	·
Fc1ccc(Nc2c(-c3ccco3)nc3ccccn23)cc1	–	–	–	–	62	–
C#CCOCCOCCOCCNc1nc(N2CCN(C(=O)CCCCCCCCCCNC(=O)[C@H]([C@@H](C)CC)n3cc(CCCCCN)nn3)CC2)nc(N2CCN(C(=O)CCCCCCCCCCNC(=O)[C@@H]([C@H](C)O)n3cc(C)nn3)CC2)n1	67	–	·	·	·	–
CCn1c(CCNC(=O)c2ccc(OC)cc2)nnc1SCc1ccc(Cl)cc1Cl	63	66	–	–	–	–
CC(C)NC(=O)N(C)C[C@@H]1Oc2ncc(C#CC3CCCC3)cc2C(=O)N([C@H](C)CO)C[C@@H]1C	·	·	·	–	·	·
CN1CCN(c2ccc(NC(=O)c3cc4ccccc4o3)cc2)CC1	–	–	–	–	–	–
CCOc1ccc(NC(=O)CCN2C(=S)NC(C)(C)CC2C)cc1 (stereo unspecified)	–	–	–	–	–	94
C/C=C/c1ccc([C@H]2[C@@H](CO)N(C(=O)CC)C23CN(C(=O)c2ccccc2)C3)cc1	·	·	·	–	·	·
CCCCCCC(=O)N(O)C1CC(=O)N(c2ccc(C)cc2)C1=O (stereo unspecified)	–	51	–	·	–	–
CN(C)C(=O)c1cc2c(c(-c3cccc(-c4ccccc4F)c3)n1)[C@H](CCO)N(S(C)(=O)=O)C2	·	·	·	–	·	·
CC1OC2CC(=O)OC2C2=C1C(=O)c1c(O)cccc1C2=O (stereo unspecified)	57.2	·	·	100.0	·	106.9
O=C(C[C@H]1C=C[C@H](NC(=O)c2cccnc2)[C@@H](CO)O1)NCc1ccc(Cl)c(Cl)c1	·	·	·	–	·	·
CN1N=C(C(C)(C)C)CSC1=Nc1ccc(F)cc1	–	–	–	–	–	66.4
CO[C@@H]1CN(C)C(=O)c2cc(NC(=O)Nc3ccccc3F)ccc2OC[C@@H](C)N(Cc2ccccc2C(=O)O)C[C@H]1C	·	·	·	–	·	·
CO[C@@H]1CN(C)C(=O)c2cc(NC(=O)c3ccccc3F)ccc2OC[C@@H](C)N(CC2CC2)C[C@@H]1C	·	·	·	–	·	·
CCOc1cccc(-c2c(C(=O)N/N=C/c3ccc(C)o3)nnn2-c2nonc2N)c1	–	–	-68	–	–	–
O=C(Cc1ccccc1)N1C[C@@H]2[C@H](c3ccccc31)[C@@H](CO)N2C(=O)c1cccc(F)c1	·	·	·	–	·	·
Nc1ccc(/C=C/C(=O)c2ccco2)cc1	–	–	–	–	–	–
COC(=O)C1=C(C)Nc2c(c(=O)n(C)c(=O)n2C)C1c1cccc(O)c1 (stereo unspecified)	–	–	-56.6	–	–	–
N#CCCn1cc(/C=N/NC(N)=S)c(-c2ccc(-c3ccccc3)cc2)n1	–	–	–	?	–	50.7
Cc1onc(-c2ccccc2)c1CNC(=O)Nc1ccc(C(F)(F)F)cc1	50	–	–	–	–	–
CN(C)C(=O)[C@H]1[C@H](CO)[C@H]2Cn3c(ccc(C4=CCCC4)c3=O)[C@H]2N1C(=O)Cc1cccnc1	·	·	·	–	·	·
COc1ccc(S(=O)(=O)Nc2cccc3c2O[C@H](CN(C)S(=O)(=O)c2cccs2)[C@@H](C)CN([C@@H](C)CO)C3=O)cc1	·	·	·	–	·	·
Cc1occc1C(=O)N=Nc1c(O)[nH]c2ccc(Br)cc12	·	·	–	·	50	·
CCN1C/C(=C/c2ccc(OC)c(O)c2)C(=O)/C(=C/c2ccc(OC)c(O)c2)C1	–	–	-79	–	–	–

Bioassay records (PubChem BioAssay)
